# Source: the supplement of paper PMC10849652
# Of roughly 7,900 targets only a part is listed; those with a hit were picked by preference. About 0.6% of all pairs of compound and target were hits. A number with no mark means an inactive call.
# Key:
# Assay in all cases: log2 fold change, soluble protein after heating vs DMSO (PISA); higher = thermal stabilisation; K562 cells, 10 uM, 30 min; active = over 0.2 and 3.5 SD of the protein, either way, in both replicates (recomputed)
# [1] = compound: CC[C@@H]1C(=O)N(C)c2cnc(Nc3ccc(C(=O)NC4CCN(C)CC4)cc3OC)nc2N1C1CCCC1
# Procedure, shortened: (§1)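 Thermal stability values are relative to control samples and come from duplicates. They are expressed as log2 fold changes. For measurement, K562 cells (2×10^6 cells/mL) received 10 μM compound for 30 min, and aliquots were heated for 3 min over 48°C-58°C, pooled, and extracted at 4°C in PBS with 0.5% NP-40. Soluble protein, the supernatant after 21,000xg for 90 min, was quantified by TMTpro 16plex LC-MS/MS with equalised channel sums.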
# [2] = compound: CC[C@@H]1C(=O)N(C)c2cnc(Nc3ccc(C(=O)N[C@H]4CC[C@H](N5CCN(CC6CC6)CC5)CC4)cc3OC)nc2N1C(C)C [volasertib]
# Procedure, shortened: as §1
# [3] = compound: CC[C@H](C)N1C=C(C2=C(C=C(C=C21)C3=CN=C(C=C3)N4CCNCC4)C(=O)NCC5=C(C=C(NC5=O)C)C)C
# Procedure, shortened: as §1
# [4] = compound: CC[C@H](C)[C@@H](C(=O)N[C@@H]([C@@H](C)O)C(=O)N[C@@H](CC(C)C)C(=O)[C@]1(CO1)C)NC(=O)[C@H]([C@@H](C)CC)N(C)C(=O)C [epoxomicin]
# Procedure, shortened: as §1
# [5] = compound: CCn1c(C(=O)N(C2CC2)C2CC2)cc2c3c(ncn3C)c(Nc3cc(C)n(C)n3)nc21
# Procedure, shortened: as §1
# [6] = compound: CCn1cc(-c2ccnc3[nH]c(-c4cccc(CN(C)C)c4)cc23)c(-c2ccc(NC(=O)N(C)C)cc2)n1
# Procedure, shortened: as §1
# [7] = compound: CN(C)CC(=O)Nc1ccc2[nH]c(=O)c3ccccc3c2c1
# Procedure, shortened: as §1
# [8] = compound: CN(CCOC1=CC=C(C=C1)C[C@H]2C(=O)NC(=O)S2)C3=CC=CC=N3 (racemic) [rosiglitazone]
# Procedure, shortened: as §1
# [9] = compound: CN1C2=C(C3=C1C(=O)N(N=C3)CC4=CC(=CC=C4)N)SC(=C2)S(=O)C
# Procedure, shortened: as §1
# [10] = compound: CN1CCC(CNc2ccc3ncc(-c4cccc(OC(F)(F)F)c4)n3n2)CC1
# Procedure, shortened: as §1
# [11] = compound: CN1CCN(CCOc2cc(OC3CCOCC3)c3c(Nc4c(Cl)ccc5c4OCO5)ncnc3c2)CC1 [saracatinib]
# Procedure, shortened: as §1
# [12] = compound: CN1CCN(c2nc(C3=C(c4c[nH]c5ccccc45)C(=O)NC3=O)c3ccccc3n2)CC1 [sotrastaurin]
# Procedure, shortened: as §1
# [13] = compound: CN1CC[C@H](c2c(O)cc(O)c3c(=O)cc(-c4ccccc4Cl)oc23)[C@H](O)C1 [alvocidib]
# Procedure, shortened: as §1
# [14] = compound: CN1CCc2c(c3ccccc3n2Cc2ccc(C(=O)NO)cc2)C1 [Tubastatin A]
# Procedure, shortened: as §1
# [15] = compound: CNC(=O)C1=CC=CC=C1NC2=NC(=NC=C2Cl)NC3=C(C=C(C=C3)N4CCOCC4)OC
# Procedure, shortened: as §1
# [16] = compound: CNC(=O)c1ccc(Nc2ncc(C(F)(F)F)c(NCc3nccnc3N(C)S(C)(=O)=O)n2)cc1 [defactinib]
# Procedure, shortened: as §1
# [17] = compound: CNCc1ccc(-c2[nH]c3cc(F)cc4c3c2CCNC4=O)cc1 [rucaparib]
# Procedure, shortened: as §1
# [18] = compound: CNc1nc(-c2ccc3c(N)n[nH]c3c2)cc(N2C[C@@H](C(=O)NC3CCCCC3)CC[C@H]2C)n1
# Procedure, shortened: as §1
# [19] = compound: COC(=O)N[C@@H](C)CNc1nccc(-c2cn(C(C)C)nc2-c2cc(Cl)cc(NS(C)(=O)=O)c2F)n1 [encorafenib]
# Procedure, shortened: as §1
# [20] = compound: COC(=O)[C@H](CCSC)NC(=O)C1=C(C=C(C=C1)NC[C@H](CS)N)C2=CC=CC=C2
# Procedure, shortened: as §1
# Sequence of UniProt Q14203 (Q14203 whole entry, looked up): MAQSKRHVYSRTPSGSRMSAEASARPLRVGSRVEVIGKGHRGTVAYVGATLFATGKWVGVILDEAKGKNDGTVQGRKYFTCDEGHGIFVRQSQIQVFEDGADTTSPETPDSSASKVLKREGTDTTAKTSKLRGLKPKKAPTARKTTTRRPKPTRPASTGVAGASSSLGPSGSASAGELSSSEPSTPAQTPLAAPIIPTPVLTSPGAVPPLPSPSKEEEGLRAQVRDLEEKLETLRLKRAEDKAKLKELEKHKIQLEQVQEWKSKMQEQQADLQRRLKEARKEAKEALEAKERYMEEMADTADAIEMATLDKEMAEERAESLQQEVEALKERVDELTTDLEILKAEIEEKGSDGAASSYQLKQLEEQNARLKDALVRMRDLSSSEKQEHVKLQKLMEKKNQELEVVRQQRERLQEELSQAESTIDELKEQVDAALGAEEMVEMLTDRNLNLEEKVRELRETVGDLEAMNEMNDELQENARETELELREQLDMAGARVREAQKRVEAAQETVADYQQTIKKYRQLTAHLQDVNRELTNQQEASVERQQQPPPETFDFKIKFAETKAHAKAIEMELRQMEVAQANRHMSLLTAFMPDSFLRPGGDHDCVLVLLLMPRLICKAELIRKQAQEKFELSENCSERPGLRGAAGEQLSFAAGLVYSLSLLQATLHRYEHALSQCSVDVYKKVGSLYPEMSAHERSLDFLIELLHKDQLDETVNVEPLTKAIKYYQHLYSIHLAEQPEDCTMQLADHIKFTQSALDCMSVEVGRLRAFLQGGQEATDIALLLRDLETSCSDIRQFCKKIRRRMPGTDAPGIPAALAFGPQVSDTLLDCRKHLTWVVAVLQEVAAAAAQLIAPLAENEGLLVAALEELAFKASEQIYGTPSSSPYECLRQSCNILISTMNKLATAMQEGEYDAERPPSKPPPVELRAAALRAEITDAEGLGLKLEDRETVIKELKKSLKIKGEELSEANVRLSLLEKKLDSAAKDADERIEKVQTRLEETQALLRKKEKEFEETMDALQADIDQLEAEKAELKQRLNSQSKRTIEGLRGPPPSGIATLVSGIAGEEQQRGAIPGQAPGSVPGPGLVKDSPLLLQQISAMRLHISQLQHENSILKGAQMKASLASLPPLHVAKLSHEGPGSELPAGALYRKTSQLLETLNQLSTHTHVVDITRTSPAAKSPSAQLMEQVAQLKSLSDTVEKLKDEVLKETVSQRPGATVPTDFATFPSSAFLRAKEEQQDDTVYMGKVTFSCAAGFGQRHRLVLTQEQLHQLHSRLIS
# Sequence of UniProt Q9H2U1 (Q9H2U1 whole entry, looked up): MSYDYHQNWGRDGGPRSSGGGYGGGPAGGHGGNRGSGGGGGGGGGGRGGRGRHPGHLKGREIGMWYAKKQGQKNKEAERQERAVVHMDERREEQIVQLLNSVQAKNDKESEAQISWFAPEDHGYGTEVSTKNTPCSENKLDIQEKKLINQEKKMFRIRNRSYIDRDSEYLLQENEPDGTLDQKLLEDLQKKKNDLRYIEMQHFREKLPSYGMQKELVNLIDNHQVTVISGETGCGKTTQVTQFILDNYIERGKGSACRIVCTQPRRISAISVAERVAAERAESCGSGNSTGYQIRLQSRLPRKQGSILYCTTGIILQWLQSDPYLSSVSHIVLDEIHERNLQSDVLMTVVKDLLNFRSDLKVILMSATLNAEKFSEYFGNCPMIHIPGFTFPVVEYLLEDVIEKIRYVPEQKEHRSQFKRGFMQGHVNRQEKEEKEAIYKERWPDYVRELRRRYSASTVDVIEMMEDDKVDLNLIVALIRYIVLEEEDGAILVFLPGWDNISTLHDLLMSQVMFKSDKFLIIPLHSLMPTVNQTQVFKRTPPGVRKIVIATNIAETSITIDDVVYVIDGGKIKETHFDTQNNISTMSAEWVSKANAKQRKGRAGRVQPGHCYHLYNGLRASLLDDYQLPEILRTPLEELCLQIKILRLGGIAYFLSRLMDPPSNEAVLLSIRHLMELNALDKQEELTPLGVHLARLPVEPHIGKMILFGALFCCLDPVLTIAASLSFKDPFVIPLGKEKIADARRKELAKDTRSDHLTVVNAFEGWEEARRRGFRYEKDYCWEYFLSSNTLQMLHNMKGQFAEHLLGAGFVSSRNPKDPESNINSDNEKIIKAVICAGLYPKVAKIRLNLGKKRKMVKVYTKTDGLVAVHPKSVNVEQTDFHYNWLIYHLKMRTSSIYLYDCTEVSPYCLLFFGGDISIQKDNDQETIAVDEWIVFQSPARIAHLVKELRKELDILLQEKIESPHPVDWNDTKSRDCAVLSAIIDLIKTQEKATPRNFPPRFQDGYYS
# Sequence of UniProt Q96LJ7 (Q96LJ7 whole entry, looked up): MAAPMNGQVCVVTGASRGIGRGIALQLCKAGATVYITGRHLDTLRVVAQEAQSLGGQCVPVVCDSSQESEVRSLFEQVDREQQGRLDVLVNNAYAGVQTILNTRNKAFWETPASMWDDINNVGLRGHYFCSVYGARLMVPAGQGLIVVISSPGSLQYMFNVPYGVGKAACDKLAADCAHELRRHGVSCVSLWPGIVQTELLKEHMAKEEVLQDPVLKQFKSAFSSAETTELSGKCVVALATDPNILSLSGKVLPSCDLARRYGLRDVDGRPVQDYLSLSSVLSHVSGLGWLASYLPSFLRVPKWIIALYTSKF
# Sequence of UniProt O60888 (O60888 whole entry, looked up): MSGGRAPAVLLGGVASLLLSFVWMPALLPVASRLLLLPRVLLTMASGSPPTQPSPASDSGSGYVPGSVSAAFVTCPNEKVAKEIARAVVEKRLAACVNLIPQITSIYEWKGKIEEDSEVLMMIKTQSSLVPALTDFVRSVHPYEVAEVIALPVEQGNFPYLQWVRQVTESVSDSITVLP
# Sequence of UniProt P09668 (P09668 whole entry, looked up): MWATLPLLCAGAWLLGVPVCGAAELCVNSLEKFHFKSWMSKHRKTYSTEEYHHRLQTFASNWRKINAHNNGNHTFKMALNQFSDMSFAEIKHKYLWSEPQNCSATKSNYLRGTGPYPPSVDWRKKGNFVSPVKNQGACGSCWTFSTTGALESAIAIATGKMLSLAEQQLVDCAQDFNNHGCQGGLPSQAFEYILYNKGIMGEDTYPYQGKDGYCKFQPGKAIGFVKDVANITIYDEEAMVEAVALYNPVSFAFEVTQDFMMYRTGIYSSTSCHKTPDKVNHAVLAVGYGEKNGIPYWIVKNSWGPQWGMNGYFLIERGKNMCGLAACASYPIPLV
# Sequence of UniProt P41091 (P41091 whole entry, looked up): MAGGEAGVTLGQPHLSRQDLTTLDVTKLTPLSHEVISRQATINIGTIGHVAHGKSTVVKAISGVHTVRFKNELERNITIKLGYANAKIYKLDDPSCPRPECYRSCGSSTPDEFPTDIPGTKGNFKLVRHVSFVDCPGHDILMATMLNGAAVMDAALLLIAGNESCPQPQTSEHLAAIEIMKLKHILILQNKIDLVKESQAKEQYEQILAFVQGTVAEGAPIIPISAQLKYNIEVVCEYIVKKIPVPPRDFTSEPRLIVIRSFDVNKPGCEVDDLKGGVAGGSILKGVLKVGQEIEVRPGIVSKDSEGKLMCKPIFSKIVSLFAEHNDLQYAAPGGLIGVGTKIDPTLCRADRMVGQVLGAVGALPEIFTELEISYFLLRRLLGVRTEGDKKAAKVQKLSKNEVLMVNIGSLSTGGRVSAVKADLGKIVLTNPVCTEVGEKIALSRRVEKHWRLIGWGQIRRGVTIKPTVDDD
# Sequence of UniProt O75911 (O75911 whole entry, looked up): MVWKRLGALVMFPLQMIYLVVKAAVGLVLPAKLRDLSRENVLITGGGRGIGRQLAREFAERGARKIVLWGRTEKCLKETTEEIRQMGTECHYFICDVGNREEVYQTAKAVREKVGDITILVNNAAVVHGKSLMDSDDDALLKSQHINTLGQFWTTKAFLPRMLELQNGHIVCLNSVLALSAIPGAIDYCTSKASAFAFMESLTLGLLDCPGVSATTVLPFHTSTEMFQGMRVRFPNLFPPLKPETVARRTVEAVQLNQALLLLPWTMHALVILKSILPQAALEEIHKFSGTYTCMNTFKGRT
# Sequence of UniProt Q13011 (Q13011 whole entry, looked up): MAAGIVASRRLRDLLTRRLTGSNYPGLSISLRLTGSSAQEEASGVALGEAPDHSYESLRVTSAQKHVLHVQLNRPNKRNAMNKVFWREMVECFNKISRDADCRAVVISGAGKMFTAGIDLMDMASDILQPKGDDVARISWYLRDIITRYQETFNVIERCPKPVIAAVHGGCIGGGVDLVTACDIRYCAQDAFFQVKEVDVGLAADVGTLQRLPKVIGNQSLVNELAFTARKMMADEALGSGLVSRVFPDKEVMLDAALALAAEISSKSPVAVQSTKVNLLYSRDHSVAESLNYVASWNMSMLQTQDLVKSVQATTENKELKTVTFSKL
# Sequence of UniProt P13498 (P13498 whole entry, looked up): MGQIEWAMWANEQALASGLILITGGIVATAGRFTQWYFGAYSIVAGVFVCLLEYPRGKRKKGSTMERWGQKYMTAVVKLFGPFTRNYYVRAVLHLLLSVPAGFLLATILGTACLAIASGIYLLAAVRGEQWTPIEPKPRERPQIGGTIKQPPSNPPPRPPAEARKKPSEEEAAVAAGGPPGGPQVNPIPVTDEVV
# Sequence of UniProt Q6IAN0 (Q6IAN0 whole entry, looked up): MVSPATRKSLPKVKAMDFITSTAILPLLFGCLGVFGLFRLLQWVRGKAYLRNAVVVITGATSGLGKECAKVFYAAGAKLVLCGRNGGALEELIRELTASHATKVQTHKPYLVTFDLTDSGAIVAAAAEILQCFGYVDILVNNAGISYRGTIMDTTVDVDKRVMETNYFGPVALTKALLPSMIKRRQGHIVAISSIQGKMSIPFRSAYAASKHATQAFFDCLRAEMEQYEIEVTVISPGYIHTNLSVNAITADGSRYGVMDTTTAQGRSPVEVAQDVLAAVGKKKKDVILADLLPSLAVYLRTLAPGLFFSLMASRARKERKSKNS
Target,log2 fold change [1],log2 fold change [2],log2 fold change [3],log2 fold change [4],log2 fold change [5],log2 fold change [6],log2 fold change [7],log2 fold change [8],log2 fold change [9],log2 fold change [10],log2 fold change [11],log2 fold change [12],log2 fold change [13],log2 fold change [14],log2 fold change [15],log2 fold change [16],log2 fold change [17],log2 fold change [18],log2 fold change [19],log2 fold change [20]
EPHX2 (UniProt P34913),0.098,0.117,-0.019,-0.012,-0.002,-0.032,-0.015,0.033,0.066,0.091,-0.009,0.172,-0.023,0.003,-0.022,-0.002,0.002,0.216,0.003,-0.011
DHRS7B (UniProt Q6IAN0),-0.079,-0.147,-0.043,-0.106,0.004,0.059,-0.002,0.021,-0.122,0.538 (active),-0.003,0.148,-0.18,-0.019,0.051,-0.067,0.029,0.071,-0.008,-0.016
CYBA (UniProt P13498),-0.091,-0.125,-0.026,0.037,0.047,0.074,-0.02,0.058,-0.064,-0.04,0.067,0.033,-0.031,-0.02,0.01,0.014,-0.035,-0.013,0.031,0.008
DHRS1 (UniProt Q96LJ7),0.164,0.302,0.039,-0.062,0.034,-0.098,-0.048,-0.022,-0.051,0.065,-0.074,0.153,-0.018,0.022,0.375,-0.007,0.031,0.392,-0.116,-0.116
CUEDC2 (UniProt Q9H467),-0.044,-0.133,0.033,0.118,-0.01,-0.001,-0.01,0.105,-0.038,-0.067,-0.003,-0.045,-0.089,0.197,-0.036,-0.067,-0.033,-0.338 (active),0.071,0.016
CUTA isoform 2 (UniProt O60888),0.063,-0.057,-0.033,0.125,0.03,-0.109,0.175,-0.13,0.164,-0.027,0.202,0.097,-0.158,0.049,0.003,-0.027,-0.035,0.034,-0.002,0.122
ERLIN1 (UniProt O75477),-0.01,-0.025,0.07,0.018,0.01,0.057,0.003,0.016,0.095,0.116,0,-0.072,0.023,0.029,-0.06,0.028,0.072,-0.004,0.105,-0.024
EIF2S3 (UniProt P41091),0.076,0.073,0.026,-0.144,0.009,0.055,-0.034,-0.02,0.068,0.049,-0.016,0,0.057,-0.006,-0.02,0.114,0.124,0.033,0.04,-0.002
CTSH (UniProt P09668),-0.087,-0.06,0.008,-0.022,0.03,0.057,0.001,0.004,-0.008,-0.295 (active),0.101,0.044,0.038,0.017,-0.002,0.018,-0.121,-0.03,0.018,0.02
EEA1 (UniProt Q15075),0.036,0.031,-0.024,0.017,-0.002,0.019,-0.038,-0.014,-0.023,0.001,0.07,0.013,0.013,-0.014,-0.014,-0.033,-0.035,-0.026,-0.047,0.007
DHRS3 (UniProt O75911),0.134,0.02,0.02,-0.002,0.001,0.001,-0.054,-0.013,-0.062,0.056,-0.022,-0.008,0.001,-0.042,0.044,0.077,-0.04,-0.016,0.004,0.027
ECH1 (UniProt Q13011),0.019,0.276,0.024,0.036,-0.032,-0.021,0.023,0.052,-0.041,0.694 (active),-0.037,0.727 (active),0.053,0.519 (active),0.122,-0.023,-0.012,-0.031,-0.035,-0.024
DCTN1 isoform 4 (UniProt Q14203),0.01,-0.1,0.078,0.02,-0.157,-0.024,0.052,0.086,0.149,-0.096,-0.126,-0.159,-0.083,0.079,-0.056,-0.037,0.227,0.074,0.083,-0.068
DHX36 (UniProt Q9H2U1),0.11,0.059,0.002,-0.032,-0.009,0.032,-0.032,-0.015,0.086,-0.027,-0.014,0.021,0.122,0.048,-0.041,0.171,0.187,0.03,0.095,0.011
DIAPH1 (UniProt O60610),0.012,-0.211,0.09,-0.004,-0.061,0.055,0.053,0.047,0.168,-0.012,-0.104,-0.276,0.132,0.086,0.044,-0.039,0.219,0.125,0.215,-0.12
DMXL1 (UniProt Q9Y485),-0.119,-0.241,0.029,0.026,-0.044,0.072,0.012,-0.032,0.01,-0.276 (active),0.014,0.001,-0.068,-0.011,-0.065,-0.035,0.076,-0.017,0.043,-0.047
